Test results as given in PubChem BioAssay AID1159580 (chemical genetic matrix, 2015).
Screen size: about 5,500 compounds; about 2,000 (36%) were called active. Not shown: some 18% with an inconclusive outcome. Cut-off read from the data, not from the text of the source: active = normalized growth mostly below about 0.91 (no sharp cut-off); inconclusive = no clear call, values can overlap the other calls; inactive = mostly above about 0.92. This is one part of the list.

Assay: chemical genetic growth profiling, strain panel (AID 1159580);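 note: tested at 20 µM; growth read once vehicle control cultures reached saturation at 30 °C; 1 = growth at the plate median or of vehicle wells; lower values mean less growth of the strain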
Conditions: S. cerevisiae deletion strains, growth OD

Measured: normalized growth

C=C1C2CC[C@@]3(C)[C@H](c4ccoc4)OC(=O)C[C@]13O[C@H]1CC(=O)C(C)(C)C(CC(=O)OC)[C@@]21C (some centres not stated)
inactive: locus YAL021C, strain ccr4, active compounds read low 1.01 | locus YAL026C, strain drs2, active compounds read low 0.981 | locus YAL030W, strain snc1, active compounds read low 0.983 | locus YBL061C, strain skt5, active compounds read low 0.981 | locus YBR009C, strain hhf1, active compounds read low 0.995 | locus YBR021W, strain FUR4, active compounds read low 1 | locus YBR023C, strain chs3, active compounds read low 0.977 | locus YBR171W, strain sec66, active compounds read low 0.953 | locus YBR229C, strain ROT2, active compounds read low 0.989 | locus YBR231C, strain swc5, active compounds read low 0.983 | locus YBR279W, strain paf1, active compounds read low 0.979 | locus YCL011C, strain gbp2, active compounds read low 0.962 | locus YCL016C, strain dcc1, active compounds read low 1.01 | locus YCL029C, strain bik1, active compounds read low 0.992 | locus YCL061C, strain MRC1, active compounds read low 0.987 | locus YCL069W, strain vba3, active compounds read low 0.964 | locus YCR088W, strain abp1, active compounds read low 0.964 | locus YDL005C, strain med2, active compounds read low 0.969 | locus YDL035C, strain GPR1, active compounds read low 0.984 | locus YDL040C, strain nat1, active compounds read low 0.966 | locus YDL074C, strain BRE1, active compounds read low 1.01 | locus YDL101C, strain DUN1, active compounds read low 1 | locus YDL185W, strain tfp1, active compounds read low 1.01 | locus YDL192W, strain arf1, active compounds read low 0.988 | locus YDR001C, strain nth1, active compounds read low 0.976 | locus YDR069C, strain doa4, active compounds read low 0.975 | locus YDR101C, strain arx1, active compounds read low 0.986 | locus YDR137W, strain rgp1, active compounds read low 0.922 | locus YDR159W, strain sac3, active compounds read low 0.948 | locus YDR162C, strain NBP2, active compounds read low 0.962 | locus YDR195W, strain ref2 0.978 | locus YDR297W, strain sur2, active compounds read low 0.983 | locus YDR318W, strain mcm21, active compounds read low 0.998 | locus YDR334W, strain swr1, active compounds read low 0.966 | locus YDR335W, strain msn5, active compounds read low 0.972 | locus YDR388W, active compounds read low 1.02 | locus YDR392W, strain spt3, active compounds read low 0.958 | locus YDR502C, strain sam2, active compounds read low 1.01 | locus YEL003W, strain gim4, active compounds read low 0.979 | locus YEL037C, strain rad23, active compounds read low 0.97 | locus YEL061C, strain CIN8 (second series), active compounds read low 0.966 | locus YER015W, strain faa2, active compounds read low 0.987 | locus YER016W, strain bim1, active compounds read low 0.975 | locus YER110C, active compounds read low 1.01 | locus YER111C, strain swi4, active compounds read low 0.978 | locus YER155C, strain BEM2 (second series), active compounds read low 0.991 | locus YER155C, strain BEM2, active compounds read low 1.01 | locus YER167W, strain BCK2, active compounds read low 0.984 | locus YFR010W, strain ubp6, active compounds read low 0.963 | locus YGL078C, strain dbp3, active compounds read low 1.02 | locus YGL086W, strain mad1, active compounds read low 1 | locus YGL167C, strain pmr1, active compounds read low 0.97 | locus YGL173C, strain kem1, active compounds read low 0.969 | locus YGL227W, strain vid30, active compounds read low 0.973 | locus YGL240W, strain doc1, active compounds read low 0.974 | locus YGL248W, strain PDE1, active compounds read low 0.998 | locus YGL253W, strain hxk2, active compounds read low 0.952 | locus YGR135W, strain pre9, active compounds read low 1.03 | locus YGR252W, strain gcn5, active compounds read low 1.01 | locus YHR013C, strain ard1, active compounds read low 0.974 | locus YHR027C, strain rpn1, active compounds read low 0.985 | locus YHR030C, strain SLT2, active compounds read low 0.996 | locus YHR079C, strain IRE1 (second series), active compounds read low 0.998 | locus YHR094C, strain hxt1, active compounds read low 1.01 | locus YHR129C, strain ARP1, active compounds read low 1.01 | locus YHR142W, strain chs7, active compounds read low 0.969 | locus YHR200W, strain rpn10, active compounds read low 1.01 | locus YIL066C, strain RNR3, active compounds read low 0.989 | locus YIL073C, strain SPO22, active compounds read low 1.04 | locus YIL125W, strain kgd1, active compounds read low 1 | locus YIR030C, strain dcg1, active compounds read low 1 | locus YJL092W, strain hpr5, active compounds read low 0.967 | locus YJL095W, strain BCK1 (second series), active compounds read low 0.991 | locus YJL095W, strain BCK1, active compounds read low 1.03 | locus YJL115W, strain asf1, active compounds read low 0.973 | locus YJL129C, strain trk1, active compounds read low 0.961 | locus YJL134W, strain LCB3, active compounds read low 1.01 | locus YJL154C, strain vps35, active compounds read low 0.973 | locus YJL164C, strain tpk1, active compounds read low 1 | locus YJL166W, strain qcr8, active compounds read low 0.977 | locus YJL168C, strain set2, active compounds read low 0.998 | locus YJL187C, strain SWE1 (second series), active compounds read low 1.01 | locus YJL187C, strain SWE1, active compounds read low 0.974 | locus YKL009W, strain mrt4, active compounds read low 0.968 | locus YKL068W, active compounds read low 1 | locus YKL085W, strain MDH1 (second series), active compounds read low 0.989 | locus YKL085W, strain MDH1, active compounds read low 0.989 | locus YKL160W, strain elf1, active compounds read low 1.01 | locus YKR001C, strain vps1, active compounds read low 1 | locus YKR026C, strain gcn3, active compounds read low 0.979 | locus YKR091W, strain srl3, active compounds read low 0.986 | locus YLL001W, strain dnm1, active compounds read low 1.01 | locus YLL026W, active compounds read low 0.981 | locus YLL041C, strain sdh2, active compounds read low 0.974 | locus YLR027C, strain aat2, active compounds read low 0.996 | locus YLR039C, strain RIC1, active compounds read low 0.794 | locus YLR058C, strain SHM2, active compounds read low 1 | locus YLR102C, strain apc9, active compounds read low 1 | locus YLR221C, strain rsa3, active compounds read low 0.957 | locus YLR258W, strain gsy2, active compounds read low 0.975 | locus YLR262C, strain YPT6 (second series), active compounds read low 0.923 | locus YLR262C, strain YPT6, active compounds read low 0.701 | locus YLR268W, strain sec22, active compounds read low 0.984 | locus YLR320W, strain mms22, active compounds read low 0.964 | locus YLR342W, strain FKS1 (second series), active compounds read low 1 | locus YLR342W, strain FKS1, active compounds read low 0.993 | locus YLR357W, strain rsc2, active compounds read low 0.991 | locus YLR370C, strain arc18, active compounds read low 0.955 | locus YLR371W, strain rom2, active compounds read low 1.01 | locus YLR384C, strain iki3, active compounds read low 0.964 | locus YLR418C, strain cdc73, active compounds read low 1.01 | locus YML016C, strain PPZ1, active compounds read low 0.995 | locus YML032C, strain rad52, active compounds read low 1.02 | locus YML120C, strain ndi1, active compounds read low 0.973 | locus YML124C, strain tub3, active compounds read low 1.01 | locus YMR058W, strain fet3, active compounds read low 0.983 | locus YMR078C, strain ctf18, active compounds read low 1.01 | locus YMR125W, strain sto1, active compounds read low 0.98 | locus YMR129W, active compounds read low 0.985 | locus YMR205C, strain PFK2, active compounds read low 1.03 | locus YMR223W, strain ubp8, active compounds read low 1 | locus YMR231W, strain pep5, active compounds read low 0.943 | locus YMR307W, strain GAS1, active compounds read low 0.998 | locus YNL067W, strain RPL9B, active compounds read low 1.02 | locus YNL071W, strain lat1, active compounds read low 0.982 | locus YNL128W, strain TEP1, active compounds read low 0.996 | locus YNL209W, strain ssb2, active compounds read low 0.978 | locus YNL233W, strain BNI4, active compounds read low 0.969 | locus YNL248C, strain rpa49, active compounds read low 0.986 | locus YNL250W, strain rad50, active compounds read low 1.02 | locus YNL271C, strain bni1, active compounds read low 1 | locus YNL298W, strain CLA4, active compounds read low 1.01 | locus YNL307C, strain MCK1, active compounds read low 1.01 | locus YNL322C, strain KRE1 (second series), active compounds read low 0.967 | locus YNR049C, strain mso1, active compounds read low 0.982 | locus YNR052C, strain pop2, active compounds read low 1.01 | locus YOL012C, strain htz1 0.839 | locus YOL147C, strain pex11, active compounds read low 1.01 | locus YOR001W, strain rrp6, active compounds read low 0.944 | locus YOR061W, strain CKA2, active compounds read low 0.993 | locus YOR069W, strain VPS5, active compounds read low 1 | locus YOR070C, strain gyp1, active compounds read low 1.01 | locus YOR080W, strain dia2, active compounds read low 0.957 | locus YOR083W, strain WHI5, active compounds read low 1.01 | locus YOR106W, strain vam3, active compounds read low 0.982 | locus YOR136W, strain idh2, active compounds read low 1 | locus YOR144C, strain elg1, active compounds read low 1.01 | locus YOR184W, strain ser1, active compounds read low 0.985 | locus YOR265W, strain rbl2, active compounds read low 1 | locus YOR270C, strain vph1, active compounds read low 0.957 | locus YOR290C, strain snf2, active compounds read low 0.97 | locus YOR316C, strain cot1, active compounds read low 1 | locus YPL051W, strain arl3, active compounds read low 0.995 | locus YPL078C, strain atp4, active compounds read low 1.01 | locus YPL106C, strain sse1, active compounds read low 0.978 | locus YPL240C, strain hsp82, active compounds read low 0.965 | locus YPL241C, strain CIN2, active compounds read low 0.998 | locus YPR119W, strain clb2, active compounds read low 1.01 | locus YPR141C, strain kar3, active compounds read low 0.997 | locus YPR163C, strain tif3, active compounds read low 1.01 | locus YPR167C, strain met16, active compounds read low 1 | strain wtn01, active compounds read low 0.987
